Tgondii IFNg: T. gondii growth inhibition with IFN-gamma, primary screen, cell-based. hit rate 3.8% among 69,000. Toxoplasma gondii growth in IFN-gamma-treated host cells; stronger effect = lower value. AID 1259416, 2018. activity change, negative = inhibition, % (test concentration not listed); in the data active = activity change below about -70%, passing the limit was not always enough;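 also: host cells are HeLa cells infected with Toxoplasma gondii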
* hit, by the source's call. The sample as a whole holds a higher share of hits than the screen did.

COc1c(C)cc(-c2cncc(C(N)=O)c2)cc1C was read as Tgondii IFNg -5.
`Cc1onc(-c2ccccc2)c1CNC(=O)C1CCN(c2nccc(C(F)(F)F)n2)CC1` gave Tgondii IFNg -66.
CCOc1cccc(C2c3[nH]c4ccccc4c3CCN2C(=O)c2ccc(C)cc2)c1 (configuration not stated) was read as Tgondii IFNg -122*.
For Cc1oc(-c2ccc3ccccc3c2)nc1CN1CCN(S(N)(=O)=O)CC1 the results were Tgondii IFNg 36.
For c1ccc(-c2nnc(-c3nc(NCCc4cccs4)c4ccccc4n3)o2)cc1 the results were Tgondii IFNg -40.
For CC1Cc2ccccc2N1c1ncnc2c1nnn2Cc1ccccc1Cl (configuration not stated) the results were Tgondii IFNg -94*.
`c1cc(-c2cnccn2)c2cccnc2c1` gave Tgondii IFNg -49.
CCC(C)NCCOCCOc1ccc(Cl)c2ccccc12 (configuration not stated) was read as Tgondii IFNg -94*.
Screening COc1ccccc1C1(O)CCCN(C(=O)C2(C)CCCO2)C1 (configuration not stated) returned Tgondii IFNg -5.
`CN(CCCc1cnn(C)c1)C(=O)c1ccc(-c2ccn[nH]2)cc1` gave Tgondii IFNg 0.
Screening CCOC(=O)C1CCCN(Cc2nnc(-c3ccccc3)o2)C1 (configuration not stated) returned Tgondii IFNg 85.
For Oc1ccc(CN2CCOc3c(O)cc(-c4cccc(Cl)c4)cc3C2)cc1 the results were Tgondii IFNg 3.
For Cc1ccc(CNC(=O)COc2nc(C)nc3ccccc23)cc1 the results were Tgondii IFNg 18.
Screening Cc1ccc(OCCN(C)C)c(NC(=O)C2CC(=O)N(C(C)(C)C)C2)c1 (configuration not stated) returned Tgondii IFNg 0.
Cc1ccc2c(c1)cc(C(=O)NCc1nc(Cc3ccccc3)no1)n2C was read as Tgondii IFNg -53.
For Cc1ccccc1NC(=O)CN1CCC2(CC1)N=C(c1ccc(Cl)cc1)C(=O)N2 the results were Tgondii IFNg 50.
`COC(=O)[C@H](Cc1ccccc1)NC(=O)[C@@H](N)CC(=O)O` gave Tgondii IFNg 16.
Screening COCCN(Cc1sccc1C)C(=O)c1scc2c1OCCO2 returned Tgondii IFNg 0.
For OC[C@@H]1[C@@H](c2ccccc2)C2(CN(Cc3ccccn3)C2)N1CCC(F)(F)F the results were Tgondii IFNg -23.
For COC(=O)NC(C)CNc1nccc(-c2cn(C(C)C)nc2-c2cc(Cl)cc(NS(C)(=O)=O)c2F)n1 (configuration not stated) the results were Tgondii IFNg -71*.
Screening CCOc1ccc(CNC(=O)c2nc(Nc3ccc(CC)cc3)c3ccccc3n2)cc1 returned Tgondii IFNg 44.
`O=C(Nc1ccccc1CN1CCCC1)C(c1ccc(F)cc1)N1CCOCC1` (configuration not stated) gave Tgondii IFNg 32.
`Cc1ccccc1-c1noc(-c2c(O)c3cc(F)ccc3n(C)c2=O)n1` gave Tgondii IFNg -43.
Screening COc1cc(OC)cc(-c2noc(-c3c(O)c4ccccc4[nH]c3=O)n2)c1 returned Tgondii IFNg 185.
Cc1cc(C(F)(F)F)nn1CC(=O)N1CCCC1c1ccc(F)cc1 (configuration not stated) was read as Tgondii IFNg -78*.
Screening CCc1ccccc1NC(=O)c1nnn(Cc2nc(-c3cccc(OC)c3OC)oc2C)c1C returned Tgondii IFNg -84*.
O=C(c1ccco1)N1CCN(C(=O)c2cc3cccnc3n(Cc3ccc(F)cc3)c2=O)CC1 was read as Tgondii IFNg -15.
Screening CCN1c2cc(C)ccc2-n2cccc2C12CCN(S(=O)(=O)c1ccccc1Cl)CC2 returned Tgondii IFNg -78*.
CCc1cc(C(=O)N2CCCC2c2ccc(OC)cc2OC)no1 (configuration not stated) was read as Tgondii IFNg 2.
`COc1ccc(NC(=O)c2c(O)c3cccnc3[nH]c2=O)cc1F` gave Tgondii IFNg 62.
Screening COc1cc(COc2ccc3c(C)c(Cc4ccccc4)c(=O)oc3c2)cc(OC)c1OC returned Tgondii IFNg -13.
COc1ccc(CNC(=O)c2nc(Nc3ccc(F)cc3)c3ccccc3n2)cc1OC was read as Tgondii IFNg -23.
For O=C(O)c1c(S(=O)(=O)N[C@@H]2C[C@H]2c2ccccc2)sc2c1CCNC2 the results were Tgondii IFNg 0.
Screening COc1ccc(C)cc1NC(=O)Cn1ncc2c(N3CCN(c4ccccn4)CC3)ncnc21 returned Tgondii IFNg 116.
`Cc1cccc(C)c1OC1CN(C(=O)C2CCOCC2)C1` gave Tgondii IFNg 2.
`O=C(Cn1cc(-c2ccccn2)cn1)Nc1ccn(Cc2ccccc2)n1` gave Tgondii IFNg 3.

Compound activity: PubChem, Broad Institute
